hgDAF-12 ag: H. glycines DAF-12 receptor agonists, primary screen, cell-based, luminescence, HEK293, GAL4 fusion, UAS-luciferase. Nuclear hormone receptor DAF-12 (Heterodera glycines), GAL4 fusion. HEK293 GAL4-hgDAF12 UAS-luciferase reporter, agonist luminescence; normalized to butyrate control. activation, % at 6.8 µM. hit rate 1.8% among 370,000;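 active means activation above a cutoff set at the mean of all screened compounds plus 3 SD, cut at about 10% in these data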;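 further: 0% = DMSO wells and 100% = sodium butyrate wells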
SMARCA2 activ: SMARCA2 (BRM) function activators, primary screen, cell-based, luminescence, high throughput | hit rate 1% among 370,000 | activation, % at 9.1 µM | MG213 cells, MMTV-luciferase reporter, dexamethasone, overnight; in the data active means activation above about 7.8%;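 further: 0% = vehicle wells and 100% = reference activator wells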
hcDAF12 agonist: H. contortus DAF-12 nuclear receptor activators, primary screen, cell-based, luminescence, HEK293, lit1-tk-luc reporter. AID 652067, 2013. activation, % at 6.8 µM. hit rate 1.4% among 370,000. HEK293 hcDAF-12 lit1-tk-luc reporter; 0% DMSO, 100% Δ7-dafachronic acid;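 active means activation above the mean of all tested compounds plus 3 SD, cut at about 5.5% in these data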;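 further: 100% = response to 3 µM Δ7-dafachronic acid high control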
ssDAF12 agonist: S. stercoralis DAF-12 nuclear receptor activators, primary screen, cell-based, luminescence, HEK293, GRIP1 co-expression, lit1-tk-luc. Nuclear hormone receptor DAF-12 (Strongyloides stercoralis). HEK293 ssDAF-12/GRIP1 lit1-tk-luc reporter; % of 3 µM dafachronic acid response. activation, % at 6.8 µM. hit rate 1% among 370,000;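 active means activation above the mean over all tested compounds plus 3 SD, cut at about 0.9% in these data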;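 further: 0% = DMSO-only wells and 100% = 3 µM delta7-dafachronic acid wells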
DAX1 inh-1: DAX1 (NR0B1) inhibitors, primary screen, cell-based, HEK293, Gal4-DAX1, luciferase luminescence | hit rate 0.99% among 340,000 | inhibition, % at 6.75 µM | Nuclear receptor subfamily 0 group B member 1 (Homo sapiens), P51843 | AID 504766, 2011 | HEK293 Gal4-DAX1 luciferase reporter;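 active means inhibition above the mean over all tested compounds plus 3 SD, cut at about 4.2% in these data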;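 further: 0% = DAX1-transfected cells with DMSO and 100% = empty-vector control cells with DMSO; inhibition shows as a rise in luminescence from relieved DAX1 repression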
Target sequence (P51843 207-470 limits assumed): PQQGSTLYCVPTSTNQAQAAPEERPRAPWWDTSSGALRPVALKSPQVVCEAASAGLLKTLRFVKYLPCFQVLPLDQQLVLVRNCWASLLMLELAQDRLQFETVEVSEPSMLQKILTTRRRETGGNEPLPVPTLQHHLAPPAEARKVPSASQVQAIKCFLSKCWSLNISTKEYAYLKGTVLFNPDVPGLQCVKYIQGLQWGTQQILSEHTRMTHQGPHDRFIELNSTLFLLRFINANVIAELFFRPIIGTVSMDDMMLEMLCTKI
DAX1 inh-2: DAX1 (NR0B1) inhibitors on StAR promoter, primary screen, cell-based, luminescence, SF-1 (NR5A1), full-length DAX-1; HEK293T StAR-luciferase reporter, SF-1/DAX-1 repression relief; hit rate 1.1% among 370,000; AID 652010, 2013; inhibition, % at 6.8 µM;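 active means inhibition above the mean over all tested compounds plus 3 SD, cut at about 3.6% in these data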;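 further: 0% = DAX-1 cells with DMSO and 100% = cells lacking DAX-1 with DMSO; higher inhibition means more luminescence from relief of DAX-1 repression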
An asterisk follows results filed as active; · = no result given. An excerpt weighted towards active compounds, which were near 4.8% of everything screened.

SMILES | hgDAF-12 ag | SMARCA2 activ | hcDAF12 agonist | ssDAF12 agonist | DAX1 inh-1 | DAX1 inh-2
CC(C)C[C@H](N)C(=O)N1CCC(C(=O)N[C@H](C(=O)NC(C)c2ccccc2)C(C)C)CC1 (stereo partly specified) | 0 | 1 | 0 | -1 | 5.5* | 1
CCN(CC)C(=S)Nc1c(C)n(C)n(-c2ccccc2)c1=O | -4 | -3 | 0 | -2 | 4.5* | 0
CCC(=O)N1CCN(c2ccc(NC(=O)c3ccco3)cc2)CC1 | 4 | 2 | 1 | -1 | 0 | 0
Cc1ccc(C(=O)N[C@H](C(=O)OCC(=O)NC2CCS(=O)(=O)C2)C(C)C)cc1 (stereo partly specified) | 6 | -3 | 1 | 1.5* | 1 | 0
CCN(CC)C(=O)CC[C@@H]1CC[C@]2(CCCN(Cc3cccnc3)C2)O1 | -1 | -2 | -1 | -1 | · | 1
Cc1ccc2cc3cc(C(=O)N4CCCCC4C)oc3nc2c1 (stereo unspecified) | 12* | 1 | 5.9* | 1.0* | 0 | 4.2*
Cc1ccc2nc(-c3ccc(SCC(=O)Nc4nnc(C)s4)nc3)[nH]c2c1 | 8 | 1 | 5.7* | 0 | 3 | 4.3*
O=C(COc1ccc(S(=O)(=O)N2CCc3ccccc32)cc1Cl)NCc1ccccn1 | 2 | 1 | 0 | 0.9* | -1 | 0
CCC(CC)NC(=O)O[C@H]1CC[C@@]23CCCN2C(=O)CCC[C@H]3C1 | 0 | · | 0 | -1 | · | ·
Cn1cc(CC(=O)Nc2ccc(Nc3cccnc3)cc2)c2ccccc21 | -2 | -4 | -2 | -2 | · | -1
Cc1ccc2[nH]c(CNC(=O)c3ccc(F)cc3)cc2c1 | -1 | -3 | 1 | 1.0* | 1 | 1
Cc1cc(C)nc(NS(=O)(=O)c2ccc(NC(=O)c3ccc(O)cc3O)cc2)n1 | 0 | -2 | 5.7* | 0 | 1 | 0
Cc1cc(C(=O)O)c(C)o1 | -1 | 0 | 0 | -1 | · | -1
CC(C)(C)Nc1nc2cc([N+](=O)[O-])ccc2o1 | 0 | -2 | 0 | -1 | 0 | 0
CCCCNC(=O)C1C(c2ccccc2)=Nc2ccccc2N1C(=O)c1ccc2c(c1)OCO2 (stereo unspecified) | 4 | -2 | 0 | -1 | · | -1
Cc1ccc(C(=O)Nc2cc3c(oc2=O)CCCC3=O)cc1 | 11* | 3 | 4 | 0 | 3 | 2
CN(N=Cc1ccc2c(c1)OCO2)C(=O)c1ccccc1N | 2 | 0 | 0 | -1 | · | 1
COc1ccc(/C=C2/CN(Cc3ccc(OC)cc3OC)C3=N[C@H](c4ccccc4)CC(=O)N32)cc1 | 0 | -3 | -3 | -1 | · | -1
Cc1c(C(=O)Nc2nccs2)oc2ccc(F)cc12 | 9 | 1 | 6.3* | 1.6* | 2 | 2
CCCC(=O)Nc1ccc2oc(-c3cncc(Br)c3)nc2c1 | 7 | 1 | 5 | 0 | 2 | 1
CC(/C=C1\SC(=S)N(CCCC(=O)Nc2ccc(C(=O)O)cc2)C1=O)=C\c1ccccc1 | 0 | 1 | -1 | -1 | 0 | 1
C/C(=N/Nc1ccccc1[N+](=O)[O-])c1ccc([N+](=O)[O-])cc1 | 1 | -2 | 6.4* | 0 | 1 | 0
O=S(=O)(c1ccccc1Br)N(Cc1cn(Cc2ccccc2)nn1)C1CC1 | -2 | -5 | -2 | -2 | · | 0
CCSc1nnc(NC(=O)c2cccnc2)s1 | 3 | 3 | 1 | -1 | 0 | 1
CC(C)c1ccc(NC(=O)Nc2cc3sccc3n2C)cc1 | 3 | 1 | 6.0* | 1 | 0 | 0
SMILES | hgDAF-12 ag | SMARCA2 activ | hcDAF12 agonist | ssDAF12 agonist | DAX1 inh-1 | DAX1 inh-2
CC(=O)c1cccc(OCc2cc(C(=O)N(C)CCc3ccccn3)no2)c1 | 0 | 1 | -1 | -1 | 0 | 0
CC(C)N(c1cc(=O)nc2ccccn12)C(C)C | 0 | 2 | 2 | -1 | · | 0
CNC(=O)c1c(Br)cnn1-c1ccc(C)cc1 | 12* | 4 | 3 | -1 | 1 | 3.7*
O=C(NCCCc1ccccc1)OC1CC2CC1[C@H]1CCCCN1C2 (stereo partly specified) | -1 | -1 | 1 | -1 | · | 1
CC(=O)Nc1ccc(/C=C2\CCc3ccccc3C2=O)cc1 | 10 | 2 | 6.1* | -1 | 1 | 2
COc1ccc(/C=C2\SC(=S)N(CCCC(=O)Nc3ccccc3C(=O)O)C2=O)cc1OC | 0 | -2 | 6.3* | -1 | 1 | 0
Cc1nn(-c2ccc(C(F)(F)F)cn2)c(C)c1Oc1ccccc1O | -1 | 0 | -2 | -1 | 2 | 0
CCOC(=O)c1csc(NC(=O)C2CCCN(S(=O)(=O)c3ccc(Br)s3)C2)n1 (stereo unspecified) | -7 | -5 | -5 | -1 | · | -3
COc1cc(NC(=S)NCCc2ccccc2)c(OC)cc1NC(=O)C(C)C | -1 | -5 | -2 | 1.9* | 0 | -1
O=C1c2ccccc2C2Cc3nnccc3CN12 (stereo unspecified) | 2 | -3 | 0 | -1 | · | 1
O=C(N/N=C\c1ccc(F)cc1)c1csnn1 | 13* | 6 | 1 | -1 | 3 | 2
COC(=O)[C@]12C[C@H](CC(=O)N3CCCCC3)C(=O)N(Cc3cccc4ccccc34)C1=C[C@H](C1CCCC1)O[C@@H]2C | -6 | -6 | -4 | -2 | · | -1
O=[N+]([O-])c1nn(-c2ccc(Cl)cc2)n(O)c1=NCc1ccccc1 | 3 | 3 | -2 | -1 | 5.0* | 0
CC(NC(=O)c1ccc(C#N)cc1)C1CC2CCC1C2 (stereo unspecified) | -1 | 2 | -1 | -1 | 5.4* | 0
O=c1oc2ccc3ccccc3c2cc1-c1nnc(-c2cccs2)o1 | 11* | 1 | 3 | 1 | 3 | 2
Cc1cc(SCC(=O)O)nc2ccccc12 | 0 | 0 | 0 | -1 | -1 | 0
CCC(C(=O)Nc1c(C)cccc1C)n1c(-c2ccc(=O)[nH]c2)nc2ccccc21 (stereo unspecified) | 1 | 0 | 5 | 1.5* | · | 1
CCCCc1c(-c2ccccc2OC)ncn1Cc1cc(F)ccc1F | -1 | -5 | -1 | -1 | · | 0

Screens: PubChem, The Scripps Research Institute Molecular Screening Center
